Source: ChEMBL document CHEMBL2218924, “A broad activity screen in support of a chemogenomic map for kinase signalling research and drug discovery” (Biochem J, 2013)

Tests used:
[1] = molecular target: T1, Ephrin type-A receptor 3 (Homo sapiens) (UniProt P29320); details: at 10 µM
T1 sequence (whole entry): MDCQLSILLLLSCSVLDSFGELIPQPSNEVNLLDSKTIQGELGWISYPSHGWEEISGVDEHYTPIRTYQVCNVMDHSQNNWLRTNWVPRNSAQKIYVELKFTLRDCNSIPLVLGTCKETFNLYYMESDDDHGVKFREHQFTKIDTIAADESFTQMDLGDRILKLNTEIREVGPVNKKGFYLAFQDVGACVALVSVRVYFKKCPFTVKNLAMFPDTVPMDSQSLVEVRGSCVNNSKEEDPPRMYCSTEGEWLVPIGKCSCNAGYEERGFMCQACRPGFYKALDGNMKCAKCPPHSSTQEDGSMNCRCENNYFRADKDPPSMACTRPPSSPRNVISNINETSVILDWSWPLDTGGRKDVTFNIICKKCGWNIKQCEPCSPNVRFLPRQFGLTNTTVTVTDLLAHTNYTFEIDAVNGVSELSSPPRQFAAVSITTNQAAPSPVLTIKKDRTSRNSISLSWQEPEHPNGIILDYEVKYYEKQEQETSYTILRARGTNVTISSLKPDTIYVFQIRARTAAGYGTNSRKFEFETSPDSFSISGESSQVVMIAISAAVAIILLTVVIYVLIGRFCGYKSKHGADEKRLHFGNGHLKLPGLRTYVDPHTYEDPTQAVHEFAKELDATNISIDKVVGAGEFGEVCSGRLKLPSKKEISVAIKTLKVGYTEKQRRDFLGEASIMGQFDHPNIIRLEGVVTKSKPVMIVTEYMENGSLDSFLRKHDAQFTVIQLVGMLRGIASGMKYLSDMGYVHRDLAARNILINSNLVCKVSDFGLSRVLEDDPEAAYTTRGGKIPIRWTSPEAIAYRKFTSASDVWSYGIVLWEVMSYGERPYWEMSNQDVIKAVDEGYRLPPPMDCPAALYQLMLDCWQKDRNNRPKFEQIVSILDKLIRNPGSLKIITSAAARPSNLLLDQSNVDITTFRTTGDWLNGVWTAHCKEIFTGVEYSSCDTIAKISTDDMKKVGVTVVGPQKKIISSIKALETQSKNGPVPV

[2] = molecular target: Ephrin type-A receptor 4 (Homo sapiens) (UniProt P54764); details: at 1 µM
[3] = molecular target: Ephrin type-A receptor 4 (Homo sapiens) (UniProt P54764); details: at 10 µM
[4] = molecular target: Ephrin type-A receptor 5 (Homo sapiens) (UniProt P54756); details: at 1 µM
[5] = molecular target: Ephrin type-A receptor 5 (Homo sapiens) (UniProt P54756); details: at 10 µM
[6] = molecular target: Ephrin type-A receptor 7 (Homo sapiens) (UniProt Q15375); details: at 1 µM
[7] = molecular target: Ephrin type-A receptor 7 (Homo sapiens) (UniProt Q15375); details: at 10 µM
[8] = molecular target: T2, Ephrin type-A receptor 8 (Homo sapiens) (UniProt P29322); details: at 1 µM
T2 sequence (whole entry): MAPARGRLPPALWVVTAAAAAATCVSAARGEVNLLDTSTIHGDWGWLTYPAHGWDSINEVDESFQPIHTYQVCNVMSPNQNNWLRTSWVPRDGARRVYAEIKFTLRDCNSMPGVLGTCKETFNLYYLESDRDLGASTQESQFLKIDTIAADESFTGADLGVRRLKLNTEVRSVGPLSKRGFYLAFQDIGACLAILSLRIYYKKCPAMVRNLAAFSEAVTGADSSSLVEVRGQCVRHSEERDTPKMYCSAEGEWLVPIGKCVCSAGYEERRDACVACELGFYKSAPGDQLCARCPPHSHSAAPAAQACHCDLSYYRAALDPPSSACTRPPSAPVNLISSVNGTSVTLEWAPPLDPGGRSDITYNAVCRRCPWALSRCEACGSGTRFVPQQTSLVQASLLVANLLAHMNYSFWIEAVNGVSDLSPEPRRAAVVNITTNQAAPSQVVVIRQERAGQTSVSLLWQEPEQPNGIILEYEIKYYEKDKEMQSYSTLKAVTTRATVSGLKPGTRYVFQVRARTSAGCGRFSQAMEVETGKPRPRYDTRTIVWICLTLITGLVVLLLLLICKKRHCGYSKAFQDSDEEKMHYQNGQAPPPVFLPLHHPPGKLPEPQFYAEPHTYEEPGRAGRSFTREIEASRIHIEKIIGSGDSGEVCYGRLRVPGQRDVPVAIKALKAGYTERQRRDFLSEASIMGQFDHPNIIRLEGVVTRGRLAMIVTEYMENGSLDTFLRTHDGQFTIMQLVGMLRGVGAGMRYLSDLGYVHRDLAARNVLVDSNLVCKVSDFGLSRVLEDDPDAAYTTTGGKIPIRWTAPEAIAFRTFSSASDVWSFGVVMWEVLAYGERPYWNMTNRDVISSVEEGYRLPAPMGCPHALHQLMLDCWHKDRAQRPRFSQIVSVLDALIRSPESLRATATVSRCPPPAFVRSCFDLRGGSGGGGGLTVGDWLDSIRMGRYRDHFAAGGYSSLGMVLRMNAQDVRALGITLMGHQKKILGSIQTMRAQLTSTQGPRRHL

[9] = molecular target: T2, Ephrin type-A receptor 8 (Homo sapiens); details: at 10 µM
[10] = molecular target: T3, Ephrin type-B receptor 1 (Homo sapiens) (UniProt P54762); details: at 1 µM
T3 sequence (whole entry): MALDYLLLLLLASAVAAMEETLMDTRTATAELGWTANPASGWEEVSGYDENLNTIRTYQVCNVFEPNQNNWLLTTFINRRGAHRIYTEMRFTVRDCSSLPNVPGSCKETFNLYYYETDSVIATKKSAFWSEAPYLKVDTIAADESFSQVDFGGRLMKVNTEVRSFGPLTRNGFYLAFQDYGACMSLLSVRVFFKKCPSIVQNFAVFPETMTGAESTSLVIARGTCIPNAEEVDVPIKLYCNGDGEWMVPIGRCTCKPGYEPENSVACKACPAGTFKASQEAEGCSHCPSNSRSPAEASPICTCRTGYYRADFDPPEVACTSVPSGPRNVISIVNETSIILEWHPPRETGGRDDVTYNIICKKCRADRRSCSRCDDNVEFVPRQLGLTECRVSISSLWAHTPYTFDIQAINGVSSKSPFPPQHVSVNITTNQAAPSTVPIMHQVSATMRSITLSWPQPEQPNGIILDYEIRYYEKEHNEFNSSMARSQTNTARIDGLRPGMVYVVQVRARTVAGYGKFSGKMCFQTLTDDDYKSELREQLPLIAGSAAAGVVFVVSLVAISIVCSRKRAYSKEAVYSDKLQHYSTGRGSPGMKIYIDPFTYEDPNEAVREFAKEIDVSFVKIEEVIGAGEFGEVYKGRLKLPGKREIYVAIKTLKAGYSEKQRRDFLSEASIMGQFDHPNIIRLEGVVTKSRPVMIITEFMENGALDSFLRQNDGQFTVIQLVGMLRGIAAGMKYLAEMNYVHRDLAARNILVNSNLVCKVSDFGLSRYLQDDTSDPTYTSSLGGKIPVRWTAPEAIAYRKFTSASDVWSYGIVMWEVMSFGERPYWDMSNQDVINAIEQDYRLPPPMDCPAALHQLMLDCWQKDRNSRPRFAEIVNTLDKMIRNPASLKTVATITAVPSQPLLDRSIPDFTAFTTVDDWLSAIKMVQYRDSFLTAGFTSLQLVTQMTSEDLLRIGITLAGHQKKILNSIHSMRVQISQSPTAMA

Sequence of Ephrin type-A receptor 7 (Homo sapiens) (Q15375 28-998 limits assumed): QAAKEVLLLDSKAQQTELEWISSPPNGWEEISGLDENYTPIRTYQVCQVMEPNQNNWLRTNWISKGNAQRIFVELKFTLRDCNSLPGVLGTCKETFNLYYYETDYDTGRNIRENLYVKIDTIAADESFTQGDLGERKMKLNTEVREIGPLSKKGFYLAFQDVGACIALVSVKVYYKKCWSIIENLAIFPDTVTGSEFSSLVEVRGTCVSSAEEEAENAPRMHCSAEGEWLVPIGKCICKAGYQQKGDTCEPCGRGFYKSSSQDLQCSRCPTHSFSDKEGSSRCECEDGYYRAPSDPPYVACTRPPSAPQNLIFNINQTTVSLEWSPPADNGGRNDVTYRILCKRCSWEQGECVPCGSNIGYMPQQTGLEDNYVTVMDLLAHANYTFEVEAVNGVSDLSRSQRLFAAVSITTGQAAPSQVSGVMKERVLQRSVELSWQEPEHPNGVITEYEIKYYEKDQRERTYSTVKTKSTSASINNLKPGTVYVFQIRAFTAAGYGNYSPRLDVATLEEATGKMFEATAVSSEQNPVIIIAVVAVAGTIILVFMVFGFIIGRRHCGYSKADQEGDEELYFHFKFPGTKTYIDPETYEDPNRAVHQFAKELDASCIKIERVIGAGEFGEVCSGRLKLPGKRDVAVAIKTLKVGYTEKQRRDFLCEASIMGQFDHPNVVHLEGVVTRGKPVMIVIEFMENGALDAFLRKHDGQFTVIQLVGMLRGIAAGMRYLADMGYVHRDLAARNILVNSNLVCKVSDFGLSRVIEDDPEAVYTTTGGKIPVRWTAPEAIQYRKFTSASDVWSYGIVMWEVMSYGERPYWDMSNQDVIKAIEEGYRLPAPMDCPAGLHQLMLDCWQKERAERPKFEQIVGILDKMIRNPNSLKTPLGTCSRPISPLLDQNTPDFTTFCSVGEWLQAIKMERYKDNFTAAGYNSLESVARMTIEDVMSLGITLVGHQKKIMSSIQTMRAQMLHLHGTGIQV
Sequence of Ephrin type-A receptor 5 (Homo sapiens) (P54756 whole entry): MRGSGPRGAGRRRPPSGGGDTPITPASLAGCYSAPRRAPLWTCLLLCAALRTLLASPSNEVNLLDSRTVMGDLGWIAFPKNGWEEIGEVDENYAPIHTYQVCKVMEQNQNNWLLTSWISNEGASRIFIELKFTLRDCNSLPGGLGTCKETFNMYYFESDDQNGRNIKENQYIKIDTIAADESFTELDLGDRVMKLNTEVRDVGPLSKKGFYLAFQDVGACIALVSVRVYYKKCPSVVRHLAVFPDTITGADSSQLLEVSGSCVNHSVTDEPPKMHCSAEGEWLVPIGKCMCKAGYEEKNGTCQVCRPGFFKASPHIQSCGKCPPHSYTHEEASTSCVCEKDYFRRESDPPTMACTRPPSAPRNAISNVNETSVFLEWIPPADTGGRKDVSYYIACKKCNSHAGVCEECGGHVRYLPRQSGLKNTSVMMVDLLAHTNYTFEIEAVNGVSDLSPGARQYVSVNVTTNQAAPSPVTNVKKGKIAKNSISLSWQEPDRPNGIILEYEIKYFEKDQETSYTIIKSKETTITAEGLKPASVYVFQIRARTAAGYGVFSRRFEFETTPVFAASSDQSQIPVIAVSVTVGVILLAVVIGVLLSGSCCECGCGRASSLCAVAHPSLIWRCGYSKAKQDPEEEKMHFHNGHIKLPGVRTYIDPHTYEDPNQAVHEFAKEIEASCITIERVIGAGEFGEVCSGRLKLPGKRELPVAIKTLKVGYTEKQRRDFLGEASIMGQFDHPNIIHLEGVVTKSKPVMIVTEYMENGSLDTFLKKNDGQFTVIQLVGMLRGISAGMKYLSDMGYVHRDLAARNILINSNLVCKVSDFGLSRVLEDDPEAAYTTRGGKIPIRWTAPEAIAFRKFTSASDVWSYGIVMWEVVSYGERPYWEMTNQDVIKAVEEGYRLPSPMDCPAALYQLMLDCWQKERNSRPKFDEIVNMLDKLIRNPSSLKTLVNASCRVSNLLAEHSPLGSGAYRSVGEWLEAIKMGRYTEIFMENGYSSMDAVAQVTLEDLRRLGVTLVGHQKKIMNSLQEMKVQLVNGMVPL
Sequence of Ephrin type-A receptor 4 (Homo sapiens) (P54764 whole entry): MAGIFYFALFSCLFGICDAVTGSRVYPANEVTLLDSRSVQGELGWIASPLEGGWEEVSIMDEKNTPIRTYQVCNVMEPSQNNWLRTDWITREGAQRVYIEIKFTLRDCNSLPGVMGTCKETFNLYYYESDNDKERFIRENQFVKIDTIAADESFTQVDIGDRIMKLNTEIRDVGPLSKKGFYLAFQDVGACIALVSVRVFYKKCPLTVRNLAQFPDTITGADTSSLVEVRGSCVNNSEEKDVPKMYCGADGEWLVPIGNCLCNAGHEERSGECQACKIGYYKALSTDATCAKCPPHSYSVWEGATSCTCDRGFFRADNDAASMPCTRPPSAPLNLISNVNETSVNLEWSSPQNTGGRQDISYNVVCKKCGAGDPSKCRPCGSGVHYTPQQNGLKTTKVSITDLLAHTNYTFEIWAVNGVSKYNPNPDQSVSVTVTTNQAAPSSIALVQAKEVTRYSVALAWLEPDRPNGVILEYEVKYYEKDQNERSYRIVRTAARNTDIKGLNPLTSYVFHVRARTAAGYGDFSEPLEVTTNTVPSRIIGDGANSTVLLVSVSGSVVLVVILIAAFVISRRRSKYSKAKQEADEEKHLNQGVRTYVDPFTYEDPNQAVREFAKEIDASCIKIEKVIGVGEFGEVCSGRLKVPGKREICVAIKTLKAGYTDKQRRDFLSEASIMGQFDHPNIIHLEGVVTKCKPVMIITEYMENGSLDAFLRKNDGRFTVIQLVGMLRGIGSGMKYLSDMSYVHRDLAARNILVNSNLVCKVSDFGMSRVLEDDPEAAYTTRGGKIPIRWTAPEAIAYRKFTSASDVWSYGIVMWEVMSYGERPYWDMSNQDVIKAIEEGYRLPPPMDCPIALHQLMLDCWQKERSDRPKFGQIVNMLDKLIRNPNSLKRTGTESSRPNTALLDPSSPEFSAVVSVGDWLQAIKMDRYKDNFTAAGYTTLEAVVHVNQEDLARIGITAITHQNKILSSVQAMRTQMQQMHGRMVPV

**Q.** `COc1ccc(S(=O)(=O)N(CCO)c2ccccc2CN(C)C/C=C/c2ccc(Cl)cc2)cc1` was tested. Which residual activity [1] did it give?
**A.** 83%

**Q.** What about the residual activity [2] of the same compound?
**A.** 103%

**Q.** What about the residual activity [3] of the same compound?
**A.** 97%

**Q.** And the residual activity [4]?
**A.** 124%

**Q.** What about the residual activity [5] of the same compound?
**A.** 112%

**Q.** And the residual activity [6]?
**A.** 96%

**Q.** What about the residual activity [7] of the same compound?
**A.** 96%

**Q.** What about the residual activity [8] of the same compound?
**A.** 98%

**Q.** And the residual activity [9]?
**A.** 88%

**Q.** What about the residual activity [10] of the same compound?
**A.** 103%
